Reference: publication PMC7862700, “An all-to-all approach to the identification of sequence-specific readers for epigenetic DNA modifications on cytosine”

Legend:
Test in all cases: DAPPL (digital affinity profiling via proximity ligation, sequencing); 10 mM Tris-HCl pH 7.5, 50 mM NaCl, 1 mM DTT, 4% glycerol, room temperature, 30 min; GST-TFs on glutathione beads, 16-mer random dsDNA library, 0.1% formaldehyde crosslink after washing; high values mean tight binding
[1] = target: T1, FEV (Homo sapiens, UniProt Q99581 1-238); conditions: protein: recombinant; tags: N-terminal GST; dsDNA, one strand shown
T1 sequence: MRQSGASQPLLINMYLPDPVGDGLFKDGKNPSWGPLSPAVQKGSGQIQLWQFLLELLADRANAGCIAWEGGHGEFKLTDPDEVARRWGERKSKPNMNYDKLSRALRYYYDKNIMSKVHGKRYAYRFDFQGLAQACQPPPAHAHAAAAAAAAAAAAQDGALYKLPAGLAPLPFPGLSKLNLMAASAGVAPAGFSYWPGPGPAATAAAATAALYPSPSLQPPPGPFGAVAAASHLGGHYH
Method in brief: (§1)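 After expression in yeast as GST fusions, human transcription factors were bound to glutathione beads, DNA-barcoded and mixed with a tag-only sample. The pools were incubated with 200 nmole of a 16-mer random double-stranded DNA library in Tris/NaCl/DTT/glycerol buffer (30 min, room temperature), washed and crosslinked with 0.1% formaldehyde. Proximity ligation with BsaI/T4 ligase ran for 1 h at 37 °C, before PCR amplification and sequencing on an Illumina NextSeq500. Binding signal is a hexamer's read frequency for a factor divided by its frequency for the tag-only sample.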

[2] = target: ETV5 (Homo sapiens, UniProt P41161 1-510); conditions: protein: recombinant; tags: N-terminal GST; dsDNA, one strand shown
Method in brief: as §1

[3] = target: HSF1 (Homo sapiens, UniProt Q00613 1-529); conditions: protein: recombinant; tags: N-terminal GST; chain copies: 3; dsDNA, one strand shown
Method in brief: as §1

[4] = target: T2, SPIC (Homo sapiens, UniProt Q8N5J4 1-248); conditions: protein: recombinant; tags: N-terminal GST; dsDNA, one strand shown
T2 sequence: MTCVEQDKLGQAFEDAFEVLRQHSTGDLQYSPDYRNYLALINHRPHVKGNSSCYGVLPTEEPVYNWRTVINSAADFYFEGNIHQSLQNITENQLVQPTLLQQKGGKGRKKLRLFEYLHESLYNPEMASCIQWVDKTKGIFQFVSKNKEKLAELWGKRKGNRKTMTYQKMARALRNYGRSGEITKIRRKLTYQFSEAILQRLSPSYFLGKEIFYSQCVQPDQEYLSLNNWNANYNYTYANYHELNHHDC
Method in brief: as §1

[5] = target: ELF4 (Homo sapiens, UniProt Q99607 1-663); conditions: protein: recombinant; tags: N-terminal GST; dsDNA, one strand shown
Method in brief: as §1

[6] = target: T3, ELK4 (Homo sapiens, UniProt P28324-2 1-405); conditions: protein: recombinant; tags: N-terminal GST; dsDNA, one strand shown
T3 sequence: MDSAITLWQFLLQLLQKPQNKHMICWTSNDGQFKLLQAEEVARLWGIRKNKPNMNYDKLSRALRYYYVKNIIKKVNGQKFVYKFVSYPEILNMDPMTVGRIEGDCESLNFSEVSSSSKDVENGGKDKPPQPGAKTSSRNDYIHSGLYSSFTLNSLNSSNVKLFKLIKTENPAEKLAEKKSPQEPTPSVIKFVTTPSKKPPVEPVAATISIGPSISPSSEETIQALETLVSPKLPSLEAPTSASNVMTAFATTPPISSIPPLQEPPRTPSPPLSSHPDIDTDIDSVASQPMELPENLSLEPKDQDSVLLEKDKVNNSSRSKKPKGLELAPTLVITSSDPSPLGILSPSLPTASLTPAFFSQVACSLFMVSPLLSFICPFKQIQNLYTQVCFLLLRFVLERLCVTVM
Method in brief: as §1

[7] = target: T4, ETV2 (Homo sapiens, UniProt O00321 1-342); conditions: protein: recombinant; tags: N-terminal GST; dsDNA, one strand shown
T4 sequence: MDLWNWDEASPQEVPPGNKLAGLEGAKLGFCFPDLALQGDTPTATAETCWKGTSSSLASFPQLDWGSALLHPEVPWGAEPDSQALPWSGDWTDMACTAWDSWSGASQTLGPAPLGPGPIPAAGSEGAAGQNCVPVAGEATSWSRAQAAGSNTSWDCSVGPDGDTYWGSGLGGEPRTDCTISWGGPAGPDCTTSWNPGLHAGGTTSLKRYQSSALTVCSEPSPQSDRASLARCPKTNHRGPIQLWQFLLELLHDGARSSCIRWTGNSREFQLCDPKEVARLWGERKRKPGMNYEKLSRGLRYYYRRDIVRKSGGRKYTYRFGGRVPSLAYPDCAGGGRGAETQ
Method in brief: as §1

[8] = target: T5, ELF3 (Homo sapiens, UniProt P78545 1-371); conditions: protein: recombinant; tags: N-terminal GST; dsDNA, one strand shown
T5 sequence: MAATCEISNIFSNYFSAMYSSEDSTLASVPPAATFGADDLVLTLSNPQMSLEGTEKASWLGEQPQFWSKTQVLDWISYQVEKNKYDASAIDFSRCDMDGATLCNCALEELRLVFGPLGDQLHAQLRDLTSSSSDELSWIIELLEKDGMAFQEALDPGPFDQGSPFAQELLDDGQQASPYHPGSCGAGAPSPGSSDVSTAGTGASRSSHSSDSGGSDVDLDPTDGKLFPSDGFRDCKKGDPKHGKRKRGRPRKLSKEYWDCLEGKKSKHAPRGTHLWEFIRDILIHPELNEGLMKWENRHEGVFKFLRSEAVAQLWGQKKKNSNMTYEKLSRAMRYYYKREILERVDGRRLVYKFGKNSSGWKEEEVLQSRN
Method in brief: as §1

[9] = target: CRX (Homo sapiens, UniProt O43186 1-299); conditions: protein: recombinant; tags: N-terminal GST; dsDNA, one strand shown
Method in brief: as §1

[10] = target: ETV1 (Homo sapiens, UniProt P50549 1-477); conditions: protein: recombinant; tags: N-terminal GST; dsDNA, one strand shown
Method in brief: as §1

[11] = target: T6, ERF (Homo sapiens, UniProt P50548 1-548); conditions: protein: recombinant; tags: N-terminal GST; dsDNA, one strand shown
T6 sequence: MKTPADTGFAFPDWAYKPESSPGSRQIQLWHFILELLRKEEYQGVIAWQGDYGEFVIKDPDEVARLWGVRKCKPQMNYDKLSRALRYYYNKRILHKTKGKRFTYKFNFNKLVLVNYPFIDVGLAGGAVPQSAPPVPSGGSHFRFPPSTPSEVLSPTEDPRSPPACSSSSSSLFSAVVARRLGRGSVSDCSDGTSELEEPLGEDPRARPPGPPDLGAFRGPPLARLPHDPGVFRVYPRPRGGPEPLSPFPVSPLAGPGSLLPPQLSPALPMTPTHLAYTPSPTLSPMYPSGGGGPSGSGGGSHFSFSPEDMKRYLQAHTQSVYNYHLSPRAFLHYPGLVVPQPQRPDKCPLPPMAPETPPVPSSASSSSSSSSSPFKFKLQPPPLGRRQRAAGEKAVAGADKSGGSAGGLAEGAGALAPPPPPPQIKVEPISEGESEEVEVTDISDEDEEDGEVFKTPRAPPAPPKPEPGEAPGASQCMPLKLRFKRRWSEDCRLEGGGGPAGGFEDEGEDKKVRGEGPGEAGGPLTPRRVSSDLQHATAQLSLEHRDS
Method in brief: as §1

[12] = target: T7, ETV3L (Homo sapiens, UniProt Q6ZN32 1-361); conditions: protein: recombinant; tags: N-terminal GST; dsDNA, one strand shown
T7 sequence: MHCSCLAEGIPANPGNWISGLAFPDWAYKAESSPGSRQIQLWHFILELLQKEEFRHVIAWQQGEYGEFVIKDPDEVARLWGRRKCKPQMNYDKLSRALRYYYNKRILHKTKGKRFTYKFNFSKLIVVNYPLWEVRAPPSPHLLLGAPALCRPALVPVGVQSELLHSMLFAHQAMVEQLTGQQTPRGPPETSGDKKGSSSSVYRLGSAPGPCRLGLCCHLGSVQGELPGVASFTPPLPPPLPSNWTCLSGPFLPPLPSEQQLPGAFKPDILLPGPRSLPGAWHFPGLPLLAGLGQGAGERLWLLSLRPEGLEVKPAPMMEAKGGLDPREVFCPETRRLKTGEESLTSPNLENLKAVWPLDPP
Method in brief: as §1

[13] = target: T8, ETS2 (Homo sapiens, UniProt P15036 1-469); conditions: protein: recombinant; tags: N-terminal GST; dsDNA, one strand shown
T8 sequence: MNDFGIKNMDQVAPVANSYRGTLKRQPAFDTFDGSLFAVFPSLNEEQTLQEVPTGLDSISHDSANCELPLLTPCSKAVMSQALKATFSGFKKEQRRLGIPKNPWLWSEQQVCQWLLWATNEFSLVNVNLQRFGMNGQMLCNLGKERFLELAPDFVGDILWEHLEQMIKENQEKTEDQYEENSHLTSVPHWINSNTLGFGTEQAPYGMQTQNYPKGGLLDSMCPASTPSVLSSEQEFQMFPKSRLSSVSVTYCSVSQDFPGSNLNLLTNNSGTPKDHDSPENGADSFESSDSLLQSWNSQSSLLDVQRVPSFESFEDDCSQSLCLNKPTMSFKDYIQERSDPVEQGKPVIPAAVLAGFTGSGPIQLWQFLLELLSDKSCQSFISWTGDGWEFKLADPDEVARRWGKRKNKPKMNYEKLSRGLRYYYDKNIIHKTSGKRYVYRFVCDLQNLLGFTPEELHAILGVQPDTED
Method in brief: as §1

[14] = target: T9, SPDEF (Homo sapiens, UniProt O95238 1-335); conditions: protein: recombinant; tags: N-terminal GST; dsDNA, one strand shown
T9 sequence: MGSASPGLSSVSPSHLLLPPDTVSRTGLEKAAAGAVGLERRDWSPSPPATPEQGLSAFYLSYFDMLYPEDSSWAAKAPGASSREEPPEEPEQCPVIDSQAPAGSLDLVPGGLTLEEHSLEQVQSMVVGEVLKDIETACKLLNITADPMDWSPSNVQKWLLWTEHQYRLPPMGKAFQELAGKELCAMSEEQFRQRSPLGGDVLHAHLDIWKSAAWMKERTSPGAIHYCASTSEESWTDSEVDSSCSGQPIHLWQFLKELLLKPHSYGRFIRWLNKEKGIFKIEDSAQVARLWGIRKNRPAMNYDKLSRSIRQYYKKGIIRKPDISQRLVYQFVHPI
Method in brief: as §1

[15] = target: T10, ETV7 (Homo sapiens, UniProt Q9Y603 1-341); conditions: protein: recombinant; tags: N-terminal GST; dsDNA, one strand shown
T10 sequence: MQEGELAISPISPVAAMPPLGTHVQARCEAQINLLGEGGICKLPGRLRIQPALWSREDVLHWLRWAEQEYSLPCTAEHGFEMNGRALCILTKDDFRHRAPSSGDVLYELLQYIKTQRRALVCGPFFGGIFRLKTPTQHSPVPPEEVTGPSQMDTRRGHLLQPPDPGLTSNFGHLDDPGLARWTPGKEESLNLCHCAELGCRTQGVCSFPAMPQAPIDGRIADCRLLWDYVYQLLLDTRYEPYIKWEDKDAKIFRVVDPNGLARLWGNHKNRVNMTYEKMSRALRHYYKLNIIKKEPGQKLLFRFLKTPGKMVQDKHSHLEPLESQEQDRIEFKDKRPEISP
Method in brief: as §1

[16] = target: T11, ELF5 (Homo sapiens, UniProt Q9UKW6-2 1-255); conditions: protein: recombinant; tags: N-terminal GST; dsDNA, one strand shown
T11 sequence: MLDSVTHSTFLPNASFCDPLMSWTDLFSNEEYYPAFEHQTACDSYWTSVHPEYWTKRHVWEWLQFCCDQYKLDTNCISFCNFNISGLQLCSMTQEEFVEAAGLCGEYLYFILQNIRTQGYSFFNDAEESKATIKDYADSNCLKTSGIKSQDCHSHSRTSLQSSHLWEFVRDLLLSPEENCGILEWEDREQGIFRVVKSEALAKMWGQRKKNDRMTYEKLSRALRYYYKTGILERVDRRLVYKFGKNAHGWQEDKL
Method in brief: as §1

[17] = target: T12, ETV3 (Homo sapiens, UniProt P41162-2 1-143); conditions: protein: recombinant; tags: N-terminal GST; dsDNA, one strand shown
T12 sequence: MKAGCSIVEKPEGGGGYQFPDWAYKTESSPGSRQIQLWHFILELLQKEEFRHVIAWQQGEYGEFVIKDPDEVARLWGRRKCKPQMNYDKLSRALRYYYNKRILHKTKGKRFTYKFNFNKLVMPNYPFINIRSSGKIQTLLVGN
Method in brief: as §1

[18] = target: ETV6 (Homo sapiens, UniProt P41212 1-452); conditions: protein: recombinant; tags: N-terminal GST; dsDNA, one strand shown
Method in brief: as §1

ETV1, sequence (P50549 whole entry): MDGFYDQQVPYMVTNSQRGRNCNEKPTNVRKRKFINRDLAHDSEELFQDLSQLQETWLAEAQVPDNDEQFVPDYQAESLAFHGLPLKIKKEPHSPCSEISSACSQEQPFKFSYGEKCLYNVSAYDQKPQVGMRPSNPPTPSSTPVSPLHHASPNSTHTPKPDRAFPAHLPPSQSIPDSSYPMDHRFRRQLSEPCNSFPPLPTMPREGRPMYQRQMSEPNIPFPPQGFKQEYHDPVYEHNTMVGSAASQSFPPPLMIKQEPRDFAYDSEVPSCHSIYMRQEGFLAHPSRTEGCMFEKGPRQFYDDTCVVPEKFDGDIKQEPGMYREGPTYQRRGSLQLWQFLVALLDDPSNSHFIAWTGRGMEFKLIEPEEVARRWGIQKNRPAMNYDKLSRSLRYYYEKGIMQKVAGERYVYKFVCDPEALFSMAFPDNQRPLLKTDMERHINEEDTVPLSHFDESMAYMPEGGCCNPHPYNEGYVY
CRX, sequence (O43186 whole entry): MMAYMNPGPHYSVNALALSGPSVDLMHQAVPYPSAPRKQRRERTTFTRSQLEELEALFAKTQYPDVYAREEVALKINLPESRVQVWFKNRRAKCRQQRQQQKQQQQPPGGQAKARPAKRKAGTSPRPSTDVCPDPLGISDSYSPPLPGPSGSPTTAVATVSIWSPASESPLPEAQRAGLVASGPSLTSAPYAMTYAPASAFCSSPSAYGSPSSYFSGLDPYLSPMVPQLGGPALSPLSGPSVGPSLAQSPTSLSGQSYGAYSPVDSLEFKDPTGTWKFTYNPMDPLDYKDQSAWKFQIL
ETV6, sequence (P41212 whole entry): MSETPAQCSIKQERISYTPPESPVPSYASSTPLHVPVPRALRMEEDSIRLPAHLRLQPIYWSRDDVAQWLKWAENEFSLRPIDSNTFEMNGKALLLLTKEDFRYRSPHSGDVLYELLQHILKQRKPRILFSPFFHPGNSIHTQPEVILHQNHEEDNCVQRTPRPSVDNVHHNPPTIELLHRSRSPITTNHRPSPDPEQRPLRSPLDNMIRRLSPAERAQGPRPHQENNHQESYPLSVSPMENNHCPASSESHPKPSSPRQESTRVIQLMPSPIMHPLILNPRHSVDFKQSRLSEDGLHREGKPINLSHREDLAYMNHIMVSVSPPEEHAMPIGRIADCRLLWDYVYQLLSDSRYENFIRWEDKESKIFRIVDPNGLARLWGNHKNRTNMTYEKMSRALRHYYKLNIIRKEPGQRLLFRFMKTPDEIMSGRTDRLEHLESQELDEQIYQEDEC
HSF1, sequence (Q00613 whole entry): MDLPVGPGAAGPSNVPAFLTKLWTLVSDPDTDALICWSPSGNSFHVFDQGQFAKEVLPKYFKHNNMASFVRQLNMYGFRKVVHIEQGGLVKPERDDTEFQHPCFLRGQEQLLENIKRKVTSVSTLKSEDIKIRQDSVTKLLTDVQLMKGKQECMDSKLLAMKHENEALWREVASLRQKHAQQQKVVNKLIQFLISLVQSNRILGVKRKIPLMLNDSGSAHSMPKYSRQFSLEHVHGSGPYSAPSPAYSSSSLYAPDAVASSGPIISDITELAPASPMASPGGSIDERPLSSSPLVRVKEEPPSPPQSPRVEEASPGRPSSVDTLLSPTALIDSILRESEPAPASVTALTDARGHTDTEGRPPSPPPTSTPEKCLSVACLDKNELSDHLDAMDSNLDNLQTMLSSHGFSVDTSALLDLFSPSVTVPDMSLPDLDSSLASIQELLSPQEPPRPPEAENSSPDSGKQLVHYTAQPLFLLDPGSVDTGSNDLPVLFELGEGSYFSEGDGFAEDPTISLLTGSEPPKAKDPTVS
ETV5, sequence (P41161 whole entry): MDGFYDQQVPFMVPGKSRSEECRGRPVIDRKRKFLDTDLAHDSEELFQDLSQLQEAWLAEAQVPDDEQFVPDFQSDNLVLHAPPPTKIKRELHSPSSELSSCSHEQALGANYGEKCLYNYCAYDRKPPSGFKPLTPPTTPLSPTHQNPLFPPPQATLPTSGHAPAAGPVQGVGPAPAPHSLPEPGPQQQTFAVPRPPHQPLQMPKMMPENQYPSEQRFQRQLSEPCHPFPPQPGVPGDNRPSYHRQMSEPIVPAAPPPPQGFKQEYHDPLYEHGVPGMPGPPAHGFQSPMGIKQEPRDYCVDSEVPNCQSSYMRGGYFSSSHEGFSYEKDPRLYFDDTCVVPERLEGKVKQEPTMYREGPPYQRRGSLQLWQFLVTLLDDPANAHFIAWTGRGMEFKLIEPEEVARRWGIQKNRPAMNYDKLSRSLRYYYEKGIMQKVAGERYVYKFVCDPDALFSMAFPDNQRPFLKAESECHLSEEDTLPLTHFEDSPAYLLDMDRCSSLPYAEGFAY
ELF4, sequence (Q99607 whole entry): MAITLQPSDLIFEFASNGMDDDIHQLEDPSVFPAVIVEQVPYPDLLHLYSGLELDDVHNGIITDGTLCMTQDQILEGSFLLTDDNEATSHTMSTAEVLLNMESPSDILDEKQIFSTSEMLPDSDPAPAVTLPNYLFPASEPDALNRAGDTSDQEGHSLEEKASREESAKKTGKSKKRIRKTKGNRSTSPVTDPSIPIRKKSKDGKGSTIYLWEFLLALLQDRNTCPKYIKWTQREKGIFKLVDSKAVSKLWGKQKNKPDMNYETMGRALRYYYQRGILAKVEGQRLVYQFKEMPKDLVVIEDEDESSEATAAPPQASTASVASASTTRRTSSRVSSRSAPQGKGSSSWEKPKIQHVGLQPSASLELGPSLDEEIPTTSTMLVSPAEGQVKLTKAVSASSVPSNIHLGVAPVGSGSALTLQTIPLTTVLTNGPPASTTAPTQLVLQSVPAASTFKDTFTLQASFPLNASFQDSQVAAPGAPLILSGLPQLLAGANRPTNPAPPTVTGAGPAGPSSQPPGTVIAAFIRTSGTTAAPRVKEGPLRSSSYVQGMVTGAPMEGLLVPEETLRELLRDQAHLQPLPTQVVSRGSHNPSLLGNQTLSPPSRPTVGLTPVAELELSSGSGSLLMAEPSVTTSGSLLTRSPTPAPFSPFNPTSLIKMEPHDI

ACTATT
binding signal [1]: 1.25 fold enrichment (6-mer frequency, TF over GST control)
binding signal [2]: 1.22 fold enrichment (6-mer frequency, TF over GST control)
binding signal [3]: 1.33 fold enrichment (6-mer frequency, TF over GST control)
binding signal [4]: 1.44 fold enrichment (6-mer frequency, TF over GST control)
binding signal [5]: 1.3 fold enrichment (6-mer frequency, TF over GST control)
binding signal [6]: 1.35 fold enrichment (6-mer frequency, TF over GST control)
binding signal [7]: 1.31 fold enrichment (6-mer frequency, TF over GST control)
binding signal [8]: 1.32 fold enrichment (6-mer frequency, TF over GST control)
binding signal [9]: 1.28 fold enrichment (6-mer frequency, TF over GST control)
binding signal [10]: 1.28 fold enrichment (6-mer frequency, TF over GST control)
binding signal [11]: 1.22 fold enrichment (6-mer frequency, TF over GST control)
binding signal [12]: 1.27 fold enrichment (6-mer frequency, TF over GST control)
binding signal [13]: 1.37 fold enrichment (6-mer frequency, TF over GST control)
binding signal [14]: 1.13 fold enrichment (6-mer frequency, TF over GST control)
binding signal [15]: 1.32 fold enrichment (6-mer frequency, TF over GST control)
binding signal [16]: 1.29 fold enrichment (6-mer frequency, TF over GST control)
binding signal [17]: 1.35 fold enrichment (6-mer frequency, TF over GST control)
binding signal [18]: 1.43 fold enrichment (6-mer frequency, TF over GST control)
